MOR-DOR inv ag: inverse agonist of human OPRM1-OPRD1 heterodimerization. inhibition, % at 9.3 µM. P35372+P41143. cell-based MOR-DOR heterodimer luminescence, inverse agonism. hit rate 0.21% among 340,000; in the data active = inhibition above about 22%, passing the limit was not always enough;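 also: 0% = cells with DMSO and 100% = wells without cells with DMSO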
HTR5A ag: HTR5A agonism, opioid heterodimer counter-screen; AID 504692; hit rate 0.61% among 340,000; P47898; activation, % at 9.3 µM; HTR5A agonist assay, luminescence, cell-based; in the data active = activation mostly above about 9.5%, no sharp cut-off; inactive = mostly below about 7.6%;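 also: 0% = cells with vehicle only and 100% = reference agonist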
HTR5A inv ctr: counter-screen for OPRM1-OPRD1 inverse agonists: human HTR5A inverse agonism. P47898. HTR5A cell line, luminescence. inhibition, % at 9.3 µM. hit rate 0.083% among 340,000; in the data active = inhibition mostly above about 23%, no sharp cut-off; inactive = mostly below about 18%;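 also: 0% = cells with DMSO and 100% = no-cell wells with DMSO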
MsrA inhibitor: bovine MsrA inhibition | purified bovine MsrA, absorbance read-out | hit rate 0.75% among 360,000 | inhibition, % at 15.5 µM; in the data active = inhibition above about 4.5%;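 also: 0% = vehicle wells with enzyme and 100% = reference inhibitor wells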
MOR-DOR ag-1: OPRM1-OPRD1 heterodimerization agonism; cells, luminescence; hit rate 0.3% among 340,000; P35372+P41143; activation, % at 9.3 µM; AID 504326;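 also: 0% = vehicle-treated cells and 100% = reference agonist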
MsrA act: activates bovine MsrA enzyme; purified bovine MsrA, absorbance read-out; activation, % at 10.6 µM; hit rate 0.3% among 360,000; AID 602163; in the data active = activation above about 7.5%;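 also: 0% = vehicle and 100% = reference activator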
MOR-DOR ag-2: opioid heterodimer agonism, HTR5A counter-screen | shares compounds with HTR5A ag | U2OS counter-screen cells, complementation luminescence, 3 h | activation, % at 9.3 µM | hit rate 13% among 800 | AID 504913
HTR5A ag confirm: HTR5A (human) agonism, confirmation | shares compounds with HTR5A ag | HTR5A agonist cell assay, luminescence | activation, % at 9.3 µM | hit rate 17% among 800; in the data active = activation above about 17%;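 also: 0% = cells with vehicle only and 100% = full reference agonist response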
* = called active by the depositor; ! = a repeat was not active. Sampled rows, rich in hits. Any-hit rate of the full collection: about 1.9%. Rule as the data show it, unless noted: active = activation above about 18%; inactive = the rest.

For O=C(NCc1ccc2c(c1)OCO2)c1cnc2n(c1=O)CCS2 the results were MOR-DOR inv ag 5, HTR5A ag 19*, HTR5A inv ctr -53, MsrA inhibitor 1, MOR-DOR ag-1 -1, MsrA act -12, MOR-DOR ag-2 0 and HTR5A ag confirm 0.
For CCOC(=O)c1cccc(S(=O)(=O)N(CCO)Cc2cc3cc(OC)ccc3[nH]c2=O)c1 the results were MOR-DOR inv ag -1, HTR5A ag 3, HTR5A inv ctr -35, MOR-DOR ag-1 0 and MsrA act -5.
CNC(=O)Cn1ncc2c(C)n(Cc3ccc(C)cc3)c(C)c2c1=O was read as MOR-DOR inv ag 11, HTR5A ag 0, HTR5A inv ctr 25, MsrA inhibitor 1, MOR-DOR ag-1 -2 and MsrA act 3.
`O=C(NCc1cccnc1)C(=O)NCC1OCCCN1S(=O)(=O)c1ccc(F)cc1` (stereo not given) gave MOR-DOR inv ag 15, HTR5A ag -3, HTR5A inv ctr 5, MsrA inhibitor 0, MOR-DOR ag-1 -3 and MsrA act -4.
COc1ccc(S(=O)(=O)N2CCN(Cc3cc(=O)n4ccccc4n3)CC2)cc1 was read as MOR-DOR inv ag -4, HTR5A ag 16*, HTR5A inv ctr -40, MsrA inhibitor 3, MOR-DOR ag-1 1, MsrA act -3, MOR-DOR ag-2 1 and HTR5A ag confirm -2.
`COc1ccc(NC(=O)CN(C)C(=O)C2CC(=O)N(c3cccc4ccccc34)C2)cc1` (stereo not given) gave MOR-DOR inv ag -3, HTR5A ag 16*, HTR5A inv ctr -40, MsrA inhibitor 0, MOR-DOR ag-1 1, MsrA act -2, MOR-DOR ag-2 0 and HTR5A ag confirm -2.
`O=C(O)C1CCCCC1C(=O)NCCc1c[nH]c2ccccc12` (stereo not given) gave MOR-DOR inv ag 8, HTR5A ag 45*, HTR5A inv ctr -213, MsrA inhibitor -1, MOR-DOR ag-1 -2, MsrA act -1, MOR-DOR ag-2 3 and HTR5A ag confirm 7.
`Cc1ccc(NC(=O)Cn2nnc(C(=O)Nc3ccc(C)c(C)c3)c2N)cc1` gave MOR-DOR inv ag 4, HTR5A ag 4, HTR5A inv ctr -14, MsrA inhibitor 0, MOR-DOR ag-1 -1 and MsrA act 2.
Screening COc1ccc(/C=N/Nc2nc3ccccc3o2)cc1O returned MOR-DOR inv ag 9, HTR5A ag 1, HTR5A inv ctr 4, MsrA inhibitor 3, MOR-DOR ag-1 -2 and MsrA act -9.
For CC(C)c1ccc(NC(=S)NC2CCCCCC2)cc1 the results were MOR-DOR inv ag -20, HTR5A ag 16*, HTR5A inv ctr -43, MsrA inhibitor 0, MOR-DOR ag-1 4, MsrA act -2, MOR-DOR ag-2 27* and HTR5A ag confirm 4.
Screening COc1ccc(CNC(=O)CN(CC2CCCO2)C(=O)CNS(=O)(=O)c2ccc(C)cc2)cc1 (stereo not given) returned MOR-DOR inv ag 1, HTR5A ag 3, HTR5A inv ctr 20, MsrA inhibitor 0, MOR-DOR ag-1 0 and MsrA act -2.
Cc1ccc(SCCC(=O)Nc2ccccc2C(=O)NC(C)C)cc1 was read as MOR-DOR inv ag 5, HTR5A ag 17*, HTR5A inv ctr -42, MsrA inhibitor -1, MOR-DOR ag-1 -1, MsrA act -6, MOR-DOR ag-2 3 and HTR5A ag confirm -2.
`O=C(O)c1cc(-c2ccco2)nc2ccc(Br)cc12` gave MOR-DOR inv ag -13, HTR5A ag 18*!, HTR5A inv ctr -47, MsrA inhibitor 3, MOR-DOR ag-1 3, MsrA act -8, MOR-DOR ag-2 42* and HTR5A ag confirm 4.
For CCOc1ccc(CNC(=O)NS(=O)(=O)c2ccc(OC)cc2)cc1 the results were MOR-DOR inv ag -5, HTR5A ag 15*, HTR5A inv ctr -50, MsrA inhibitor 0, MOR-DOR ag-1 1, MsrA act -14, MOR-DOR ag-2 23* and HTR5A ag confirm 4.
Screening CCC(C)(C)C1CCC2(CC1)NC(=O)N(CC(=O)NCCc1c[nH]c3ccccc13)C2=O (stereo not given) returned MOR-DOR inv ag -4, HTR5A ag 19*, HTR5A inv ctr -52, MsrA inhibitor -1, MOR-DOR ag-1 1, MsrA act 0, MOR-DOR ag-2 2 and HTR5A ag confirm 8.
`Cc1cc(C)nc(N/N=C/C=C/c2ccccc2)n1` gave MOR-DOR inv ag 1, HTR5A ag 4, HTR5A inv ctr -15, MsrA inhibitor 4, MOR-DOR ag-1 0 and MsrA act -4.
O=C(Cc1ccc(Br)cc1)NCCc1ccc(Cl)cc1Cl was read as MOR-DOR inv ag -9, HTR5A ag 16*, HTR5A inv ctr 4, MsrA inhibitor 1, MOR-DOR ag-1 2, MsrA act -11, MOR-DOR ag-2 -5 and HTR5A ag confirm -4.
`COc1ccc(-c2ccc(/C=N/NC(=O)Cc3nnc(N)s3)o2)cc1Cl` gave MsrA inhibitor 3 and MsrA act -6.
Screening c1c2c(cc3sc(N4CCOCC4)nc13)OCCO2 returned MOR-DOR inv ag 3, HTR5A ag 5, HTR5A inv ctr -7, MsrA inhibitor -1, MOR-DOR ag-1 -1 and MsrA act -2.
Screening O=C(NCCc1c[nH]c2ccccc12)C1CCN(c2nnc(N3CCCC3=O)s2)CC1 returned MOR-DOR inv ag 8, HTR5A ag 42*, HTR5A inv ctr -118, MsrA inhibitor 1, MOR-DOR ag-1 -2, MsrA act 0, MOR-DOR ag-2 2 and HTR5A ag confirm 47*.
For Nc1ccn([C@@H]2O[C@H](C(=O)NCC(=O)N3CCOCC3)[C@@H](O)[C@H]2O)c(=O)n1 the results were MsrA inhibitor 0.
For CCCCNc1cccc2c1S(=O)(=O)N[C@H](CC(C)C)CO2 the results were MsrA inhibitor 2.
For N#Cc1ccccc1NC(=O)CSc1ccc([N+](=O)[O-])cn1 the results were MOR-DOR inv ag -4, HTR5A ag -3, HTR5A inv ctr 2, MsrA inhibitor 1, MOR-DOR ag-1 1 and MsrA act -4.
COc1ccc(C(=O)Nc2cccnc2)cc1S(=O)(=O)N1CCOCC1 was read as MOR-DOR inv ag 0, HTR5A ag 16*, HTR5A inv ctr -43, MsrA inhibitor 0, MOR-DOR ag-1 0, MsrA act 0, MOR-DOR ag-2 1 and HTR5A ag confirm 1.
Screening CCOC(=O)C1(Cc2cccc(OC)c2)CCCN(Cc2cc(C(C)C)n[nH]2)C1 (stereo not given) returned MOR-DOR inv ag -1, HTR5A ag 16*, HTR5A inv ctr -20, MsrA inhibitor 0, MOR-DOR ag-1 0, MsrA act -16, MOR-DOR ag-2 3 and HTR5A ag confirm 38*.
Screening O=C(O)[C@H](Cc1ccccc1)NC(=O)[C@H]1O[C@@H](n2ccc(=O)[nH]c2=O)[C@H](O)[C@@H]1O returned MsrA inhibitor 0.

Source: PubChem
